Data taken from PubChem BioAssay (NCATS).
Inconclusive results are not listed. Where a call stands in place of a potency, no number is given. The source made the active and inactive calls. Unless noted, calls come from the whole dose curve; as a rule, active = well fitted curve in the direction sought with a large enough effect; inconclusive = small, poorly fitted or top-dose-only effect, or another doubt; inactive = no such curve, though single readings can be large; an effect the other way counts as inactive or inconclusive.

Columns and labels:
[1] = Validation of Assay for Modulators of Lamin A Splicing (AID 1459; active = well fitted curve in the direction sought with a large enough effect in the signal ratio; the % refers to the signal ratio;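 note: cells exposed to compound for two days before reading; ratio rise marks activators and ratio drop marks inhibitors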)
In short: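 Splicing correction is reported by an EGFP-containing lamin A minigene in stably transfected S3 HeLa cells, while DsRed2 controls for viability and nonspecific signal. Cells are exposed to compounds for 48 hrs before the GFP over RFP ratio is taken.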

[2] = qHTS Assay for Lipid Storage Modulators (AID 1519; calls by dose curve); conditions: Drosophila S3 cells, BODIPY lipid droplet/cell ratio, laser cytometry, cells loaded with oleic acid; for activity change, negative = inhibition: at 57.5 µM (top of the series)
In short: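 Cells seeded at 5,000 per well were treated with compounds over a concentration series and loaded with oleic acid (400 uM, as added). Lipid droplet fluorescence (488 nm excitation, 500-530 nm channel) was read by laser-scanning cytometry and normalized to 20 uM Triacsin C.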

[3] = Counterscreen for APE1 Inhibitors: Fluorescent Dye Displacement Validation Assay (AID 1707)
In short: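 Counterscreen flags promiscuous DNA binders: compounds displacing ThO from duplex DNA (abasic THF site, 50 nM) reduce 540 nm emission (480 nm excitation). ThO 250 nM final; Tris-HCl pH 7.5 with NaCl, MgCl2 and Tween-20.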

[4] = target: Endonuclease 4 (Escherichia coli (strain K12)) (UniProt P0A6C1); experiment: Counterscreen for APE1 Inhibitors: qHTS Validation Assay for Inhibitors of Endonuclease IV (AID 1708)
In short: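 Enzyme (2 nM) + compound, 15 min RT; add 50 nM TAMRA/BHQ-2 THF-site dsDNA; kinetic read ex525/em598, 3 reads/60 s; activity = read 3 − read 1. Buffer Tris pH 7.5, 50 mM NaCl, 2 mM MgCl2, DTT, Tween-20.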

[5] = target: DNA repair nuclease/redox regulator APEX1 (Homo sapiens) (UniProt P27695); experiment: qHTS Validation Assay for Inhibitors of the Human Apurinic/apyrimidinic Endonuclease 1 (APE1) (AID 1705;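 note: TAMRA fluorescence gain over two minutes as APE1 cuts a quenched THF abasic duplex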)
Sequence of DNA repair nuclease/redox regulator APEX1 (Homo sapiens) (P27695 whole entry, looked up): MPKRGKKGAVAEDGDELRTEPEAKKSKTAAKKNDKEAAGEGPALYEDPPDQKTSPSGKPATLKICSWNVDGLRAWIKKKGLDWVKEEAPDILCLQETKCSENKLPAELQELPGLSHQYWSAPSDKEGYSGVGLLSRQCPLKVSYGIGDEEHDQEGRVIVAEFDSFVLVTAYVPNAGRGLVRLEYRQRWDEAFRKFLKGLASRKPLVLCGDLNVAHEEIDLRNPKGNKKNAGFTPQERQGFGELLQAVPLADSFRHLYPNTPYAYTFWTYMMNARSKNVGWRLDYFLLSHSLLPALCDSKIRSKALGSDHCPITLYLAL
In short: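 Endonuclease activity of human APE1 is followed as dequenching when the enzyme incises a tetrahydrofuran abasic site in a short duplex labelled 5'-TAMRA/3'-BHQ-2 (50 nM final), after 15 min enzyme–compound preincubation at room temperature.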

[6] = target: Alpha-galactosidase A (Homo sapiens) (UniProt P06280); experiment: Counterscreen for Glucocerebrosidase Inhibitors: qHTS Assay for Human alpha-Galactosidase at pH 4.5 (AID 992)
Sequence of Alpha-galactosidase A (Homo sapiens) (P06280 whole entry, looked up): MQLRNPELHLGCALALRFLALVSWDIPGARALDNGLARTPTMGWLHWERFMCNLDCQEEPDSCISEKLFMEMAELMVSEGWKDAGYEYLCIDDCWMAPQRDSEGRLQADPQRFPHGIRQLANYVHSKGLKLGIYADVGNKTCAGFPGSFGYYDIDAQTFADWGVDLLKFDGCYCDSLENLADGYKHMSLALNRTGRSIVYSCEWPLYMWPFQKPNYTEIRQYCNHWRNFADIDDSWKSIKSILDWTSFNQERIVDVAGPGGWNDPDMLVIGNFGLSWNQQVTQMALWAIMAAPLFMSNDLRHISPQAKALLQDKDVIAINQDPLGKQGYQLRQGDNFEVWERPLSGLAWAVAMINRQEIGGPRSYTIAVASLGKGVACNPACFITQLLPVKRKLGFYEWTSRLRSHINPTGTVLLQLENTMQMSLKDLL
In short: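 Fluorogenic 1536-well qHTS at pH 4.5 (citrate, Tween-20): 2 nM enzyme, 80 uM 4-MU-alpha-galactoside, 20 min room temperature, NaOH/glycine stop. Titration 0.7 nM to 77 uM, data normalized to no-enzyme and full-activity controls, Hill-fitted AC50.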

[7] = target: alpha-glucosidase (Oryza sativa, rice) (UniProt Q653V4); experiment: Counterscreen for Glucocerebrosidase Inhibitors: qHTS Assay for Rice alpha-Glucosidase at pH 5.0 (AID 997)
In short: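 Endpoint fluorogenic assay at pH 5.0: compounds (0.7 nM to 77 uM) titrated against 4 nM rice enzyme and 400 uM 4-MU-alpha-glucoside for 20 min at room temperature; NaOH/glycine stop, read ex 365/em 440 nm, Hill-fitted AC50.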

[8] = target: Alpha-galactosidase (Coffea arabica) (UniProt Q42656); experiment: Counterscreen for Glucocerebrosidase Inhibitors: qHTS Assay for Coffee Bean alpha-Galactosidase at pH 5.9 (AID 998)
Sequence of Alpha-galactosidase (Coffea arabica) (Q42656 whole entry, looked up): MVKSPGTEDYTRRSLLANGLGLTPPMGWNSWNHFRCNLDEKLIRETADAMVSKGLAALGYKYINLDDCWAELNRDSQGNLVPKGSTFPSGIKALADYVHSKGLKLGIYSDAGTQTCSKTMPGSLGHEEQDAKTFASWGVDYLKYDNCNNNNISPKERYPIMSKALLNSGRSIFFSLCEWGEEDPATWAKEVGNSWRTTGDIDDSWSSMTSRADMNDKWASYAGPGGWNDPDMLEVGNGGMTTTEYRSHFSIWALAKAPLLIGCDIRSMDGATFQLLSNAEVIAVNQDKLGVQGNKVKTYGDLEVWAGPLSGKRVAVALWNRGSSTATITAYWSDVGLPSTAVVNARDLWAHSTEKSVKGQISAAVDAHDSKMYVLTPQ
In short: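 In 50 mM citric acid pH 5.9 with 0.005% Tween-20, coffee bean enzyme hydrolyses 80 uM 4-MU alpha-D-galactopyranoside over 20 min at RT. Activity is normalized to controls; AC50 comes from Hill-modelled concentration-response data.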

[9] = measured here: cell count channel max response
[10] = measured here: lipid channel max response

| Compound | outcome [1] | activity change, negative = inhibition [2] | max response [2, 9] [%] | max response [2, 10] [%] | Potency [3] | Potency [4] | Potency [5] | outcome [6] | outcome [7] | outcome [8] |
| --- | --- | --- | --- | --- | --- | --- | --- | --- | --- | --- |
| CN(C(=O)Cc1ccc(Cl)c(Cl)c1)C(CN1CCCC1)c1cccc(OCC(=O)O)c1 (stereo not drawn) | inactive | 2.91% (inactive) | 8.86 | 13 | inactive | inactive |  |  |  |  |
| CCCN1CC[C@@H]2c3cc(O)ccc3CC[C@@H]21 | inactive | 1.73% (inactive) | 47.3 | 49.1 | inactive |  |  |  |  |  |
| CC(C)CC(NP(=O)(O)O[C@@H]1O[C@@H](C)[C@H](O)[C@@H](O)[C@H]1O)C(=O)NC(Cc1c[nH]c2ccccc12)C(=O)O (stereo partly drawn) | inactive | 3.22% (inactive) | 23.5 | 29.8 | inactive | inactive | inactive |  |  |  |
| CC1OC1P(=O)(O)O (stereo not drawn) | inactive | 3.73% (inactive) | 11.8 | 19.6 | inactive | inactive | inactive |  |  |  |
| CC(N)[C@H](O)c1ccc(O)c(O)c1 (stereo partly drawn) | inactive | 0.659% (inactive) | 1.77 | 2.21 | inactive | inactive |  |  |  |  |
| C=CCN1CC[C@]23c4c5ccc(O)c4O[C@H]2/C(=N/NC(=O)c2ccccc2)CC[C@@]3(O)[C@H]1C5 | inactive | -1.45% (inactive) | -18.8 | -20.5 | inactive | inactive | inactive |  |  |  |
| c1ccc2c(N3CCNCC3)cccc2c1 | inactive | -1.92% (inactive) | 39.8 | 34.6 | inactive | inactive | inactive | inactive | inactive | inactive |
